Screening data: PubChem BioAssay, several laboratories
Only some compounds are listed: those with a hit (about 1.3% of all), similar ones and a draw of the others.
GALR2 ag: agonists of human galanin receptor 2 (GALR2). O43603. GALR2-expressing cells, agonist activation read-out. activation, % (test concentration not listed). 140,000 compounds, 0.48% hits. AID 803; in the data active = activation above about 5%, passing the limit was not always enough;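 note: 0% = vehicle buffer wells and 100% = reference agonist at full effect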
Target sequence (O43603 whole entry, looked up): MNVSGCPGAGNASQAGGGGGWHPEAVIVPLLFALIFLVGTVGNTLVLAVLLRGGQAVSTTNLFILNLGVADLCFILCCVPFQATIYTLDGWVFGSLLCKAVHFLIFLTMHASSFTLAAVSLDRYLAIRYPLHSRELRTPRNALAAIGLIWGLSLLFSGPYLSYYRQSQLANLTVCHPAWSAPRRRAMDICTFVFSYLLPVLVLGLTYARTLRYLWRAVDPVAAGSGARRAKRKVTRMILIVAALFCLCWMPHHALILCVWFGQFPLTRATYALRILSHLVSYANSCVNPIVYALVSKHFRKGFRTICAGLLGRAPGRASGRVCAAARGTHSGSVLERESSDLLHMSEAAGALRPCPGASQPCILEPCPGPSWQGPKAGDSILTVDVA
GALR2 antag: blocks the human galanin receptor 2; 140,000 compounds, 0.39% hits; inhibition, % at 4 µM; GALR2-expressing cells, antagonist mode; O43603;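 note: cells stimulated with galanin 1-16 at roughly its EC80; 0% = agonist challenge control and 100% = basal control without agonist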
S1P2 agonist: S1P2 (human) receptor agonism; S1P2-expressing cell line, agonist reporter read-out; AID 729; activation, % at 4.5 µM; O95136; 97,000 compounds, 0.46% hits; in the data active = activation above about 16%;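 note: 0% = vehicle low control and 100% = maximal reference agonist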
Target sequence (O95136 whole entry, looked up): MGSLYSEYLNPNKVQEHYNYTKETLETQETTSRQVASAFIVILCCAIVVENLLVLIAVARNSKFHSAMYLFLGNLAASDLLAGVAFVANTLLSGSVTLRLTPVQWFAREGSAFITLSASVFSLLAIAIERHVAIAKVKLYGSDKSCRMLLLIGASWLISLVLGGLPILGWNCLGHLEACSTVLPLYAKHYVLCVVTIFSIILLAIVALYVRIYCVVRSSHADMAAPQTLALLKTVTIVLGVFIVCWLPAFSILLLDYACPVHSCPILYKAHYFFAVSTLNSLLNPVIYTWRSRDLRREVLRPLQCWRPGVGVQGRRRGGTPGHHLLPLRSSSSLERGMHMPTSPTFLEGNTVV
S1P2 blocker: blocks the human S1P2 receptor; O95136; cell-based S1P2 antagonist assay, inhibition at 5 uM; inhibition, % at 5 µM; 97,000 compounds, 0.21% hits; AID 736; in the data active = inhibition above about 45%;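 note: CRE beta-lactamase reporter cells expressing human S1P2 stimulated with S1P; 0% = agonist at EC80 alone and 100% = agonist plus reference antagonist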
Candida biofilm: kills Candida albicans biofilms; inhibition, % at 6 µM; 85,000 compounds, 0.14% hits; C. albicans biofilm + clotrimazole, Alamar Blue;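 active = inhibition above 20%; inactive = inhibition below 20%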;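 note: preformed 24 hr biofilms exposed to compound for 48 hr; 0% = biofilm without compound and 100% = blank killed by clotrimazole plus chlorhexidine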
Smad3 inh: Smad3 (human) transcription factor binding inhibition | P84022 | TR-FRET Smad3/Dy647-FoxH1 peptide binding, europium anti-His | inhibition, % at 25 µM | 88,000 compounds, 0.29% hits | AID 630;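 active = compounds that reduce the energy-transfer binding signal between the protein and its labelled peptide by more than half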;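 note: 0% = Smad3 plus labelled peptide maximal FRET and 100% = peptide-only background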
GALR2 blk conf: confirmation of human galanin receptor 2 (GALR2) antagonists; shares compounds with GALR2 antag; GALR2-expressing cells, antagonist mode, inhibition; inhibition, % at 4 µM; 480 compounds, 60% hits; AID 866;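 note: cells stimulated with galanin at about its EC80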
BLA inhib ctr: inhibits beta-lactamase reporter in GALR2 antagonist counterscreen | AID 867 | inhibition, % at 4.2 µM | shares compounds with GALR2 antag | CHO NFAT-BLA reporter, beta-lactamase FRET, thapsigargin-stimulated | 480 compounds, 36% hits;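 active = inhibition above the mean inhibition across tested compounds plus 3 SD, cut at about 27% in these data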;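 note: 0% = 500 nM thapsigargin stimulated wells and 100% = unstimulated BSA only wells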
The depositor's hits bear a star; . = no result shown. Cut-off read from the data, not from the text of the source, unless noted: active = inhibition above about 27%; inactive = the rest.

SMILES	GALR2 ag	GALR2 antag	S1P2 agonist	S1P2 blocker	Candida biofilm	Smad3 inh	GALR2 blk conf	BLA inhib ctr
Cc1nc2cc(NC(=O)CCS(=O)(=O)c3ccccc3)ccc2s1	0.0	9.0	.	.	.	.	.	.
CCN(CC)c1ccc(/C=C(/C#N)c2nc3ccc(C)cc3[nH]2)c(OC(C)C)c1	-4.3	33.6*	6.6	19.5	.	.	29.6*	36.9*
CCOC(=O)c1c(C)n(C)c2ccc(OC(=O)c3ccco3)cc12	0.5	6.9	-6.0	-5.8	8.5	-12.5	.	.
CCN(CC)S(=O)(=O)c1ccc(Cl)c(C(=O)Nc2ccc(Cl)cc2[N+](=O)[O-])c1	-1.8	28.4*	.	.	.	.	19.7	11.8
Cc1ccc(NC(=O)CSc2nnc(Cn3cnc4ccccc43)o2)cc1	-0.4	-1.8	-5.8	5.1	3.9	2.4	.	.
Cc1ccccc1Nc1cccc2nonc12	-2.8	33.1*	.	.	.	.	37.6*	46.8*
c1ccc2cc(NCNc3ccc4ccccc4c3)ccc2c1	.	.	.	.	.	18.4	.	.
CC(C)(N)CO[C@@H]1C[C@@H]2CC[C@@]1(C)C2(C)C	.	.	.	.	.	2.8	.	.
Cc1cccc(NC2=Nc3ccccc3N3C2=Nc2c(c(C)nn2-c2ccccc2)C3c2ccc(O)c(O)c2)c1 (configuration not stated)	3.2	44.8*	-7.8	79.7*	8.0	7.8	43.8*	67.5*
O=C(Nc1ccc2nc(-c3cccnc3)[nH]c2c1)C12CC3CC(CC(C3)C1)C2	-2.8	42.5*	-7.0	4.1	4.9	8.0	29.6*	9.6
Cc1nn(-c2ccccc2)c2c1C(c1ccc([N+](=O)[O-])cc1)N1C(=N2)C(=O)Nc2ccccc21 (configuration not stated)	-0.3	4.4	.	.	.	.	.	.
CC1CCCN(c2nc3c(c(=O)[nH]c(=O)n3C)n2CCCc2ccccc2)C1 (configuration not stated)	0.8	-17.8	.	.	-0.9	-3.7	.	.
Cc1ccc(SC(C)C(=O)Nc2ccc(S(=O)(=O)N3CCOCC3)cc2)cc1 (configuration not stated)	-2.4	6.3	-4.3	5.5	6.4	3.7	.	.
COc1cc(C(=O)O/N=C2\C=CC(=O)C(C)=C2)cc(OC)c1OC	-2.9	77.2*	-7.2	28.9	.	.	33.1*	43.8*
COc1ccc(NC(=O)c2cc(S(=O)(=O)N(C)C)ccc2N2CCCC2)cc1Cl	-1.1	28.3*	.	.	.	.	2.3	-0.2
O=C(CSc1cn(CCNC(=O)c2cccs2)c2ccccc12)NC1CCCCC1	-0.5	1.1	-1.9	15.1	6.4	0.9	.	.
Cc1ccc(-c2csc(NC(=O)c3ccc4c(=O)n5c(nc4c3)CCCCC5)n2)cc1	-0.6	3.0	.	.	.	.	.	.
O=C(CSc1nnnn1C1CCCC1)NCc1ccccc1	-0.5	-3.2	-2.6	14.9	3.7	-4.3	.	.
Cc1ccc(NC2=Nc3ccccc3N3C2=Nc2c(c(C)nn2-c2ccccc2)C3c2ccc(O)c(O)c2)cc1 (configuration not stated)	3.8	57.5*	-8.7	76.6*	11.1	-6.8	51.1*	69.0*
CCOC(=O)/C(=C\c1cccc(O)c1)c1nc2sc(C)c(C)c2c(=O)[nH]1	-0.3	5.2	.	.	.	.	.	.
Fc1ccc2[nH]c3c(N4CCN(c5ccccc5)CC4)ncnc3c2c1	0.2	22.8	.	.	1.8	0.1	.	.
C=CCNCCCCOc1ccc(Br)cc1C	-0.7	6.7	.	.	.	.	.	.
C[C@@]12C[C@H](O)[C@@H]3[C@H](CCC4=CC(=O)CC[C@]43C)[C@H]1CC[C@H]2c1csc(N)n1	.	.	.	.	.	14.6	.	.
O=C1OCCC1Sc1nc(-c2ccccc2)cs1 (configuration not stated)	-1.9	9.1	-2.1	2.1	2.7	6.0	.	.
CCOc1cnn(-c2cc(Oc3ccc(C)cc3)ncn2)c(=O)c1Cl	-1.3	27.5*	-5.6	0.8	.	.	3.2	9.7
SMILES	GALR2 ag	GALR2 antag	S1P2 agonist	S1P2 blocker	Candida biofilm	Smad3 inh	GALR2 blk conf	BLA inhib ctr
Cc1ccc2cc(/C=N/Nc3nc4ccccc4[nH]3)c(Cl)nc2c1	-3.4	98.2*	.	.	.	.	22.8	13.5
CC(CC(=O)c1cccs1)CC(=O)c1cccs1	-3.5	32.5*	-8.6	15.1	.	.	8.8	5.0
COc1ccc(OC)c(S(=O)(=O)N2CCCCCC2)c1	-1.8	28.1*	.	.	3.9	2.2	1.5	0.1
COc1ccc(S(=O)(=O)Nc2cc(Sc3ncn[nH]3)c(O)c3ccccc23)cc1	0.0	48.8*	-2.4	4.6	.	.	17.5	15.9
CC(=O)c1c(C)[nH]c(C(=O)OCCCCN2C(=O)c3ccccc3C2=O)c1C	-0.3	32.2*	-2.2	63.1*	-2.1	0.1	38.7*	6.6
Cc1ccc(S(=O)(=O)CC2CSc3nc4ccccc4n32)cc1 (configuration not stated)	-1.3	36.3*	-4.8	58.0*	.	.	29.1*	7.1
Nc1nn(-c2ccccc2)c(N)c1N=Nc1ccccc1	-0.5	27.8*	.	.	.	.	15.9	9.4
CC(=O)SC(C[N+](=O)[O-])c1cn(C(C)=O)c2ccccc12 (configuration not stated)	-1.1	34.8*	-9.6	28.7	1.4	-10.7	55.6*	20.7
CCOc1ccc(NC(=O)c2ccco2)c([N+](=O)[O-])c1	0.1	6.9	.	.	.	.	.	.
O=C(CSCc1nc2ccccc2[nH]1)N1CCN(c2ccc(F)cc2)CC1	-3.2	30.1*	-12.9	9.9	9.7	6.8	22.9	11.4
CC(=O)[C@]1(O)CC[C@@H]2[C@H]3C[C@@H](C)C4=CC(=O)CC[C@@]4(C)[C@@H]3[C@@H](O)C[C@]21C	.	.	.	.	.	34.5	.	.
COc1ccc(Nc2cnn(-c3nc4ccccc4s3)c(=O)c2Cl)cc1	0.2	44.3*	.	.	.	.	52.2*	58.3*
Nc1c(C(=O)NCc2ccco2)c2nc3ccccc3nc2n1CCc1ccccc1F	7.1	-12.5	4.1	6.1	3.9	-0.6	.	.
CCOc1ccc(C2=Nn3c(nnc3-c3ccccc3OC)SC2)cc1	5.3*	33.5*	5.3	5.8	.	.	31.9*	59.9*
O=C(Cn1cnc2ccccc2c1=O)Nc1ccc2c(c1)OCO2	-0.6	0.4	.	.	.	.	.	.
O=C1NC(c2ccccc2)C(C(=O)c2cccs2)C(O)(C(F)(F)F)N1 (configuration not stated)	-3.5	33.1*	-2.5	10.2	7.9	7.8	9.1	-0.1
CC(C)Cn1cnc2c1c(=O)n(CC(=O)Nc1ccc3c(c1)OCO3)c(=O)n2Cc1ccccc1	-0.1	-4.0	-7.4	10.3	5.1	6.0	.	.
Cc1n[nH]c(C)c1N1C(=O)c2cccc3c(Br)ccc(c23)C1=O	-0.6	43.9*	-9.5	74.3*	1.5	-0.8	28.3*	24.9
CCN(CC)c1ccc(/C=N/N(c2ccccc2)c2ccccc2)c(O)c1	0.5	9.0	.	.	.	.	.	.
CCN(CC)c1ccc2cc(C(C)=O)c(=O)oc2c1	2.7	4.7	0.7	16.8	0.9	1.3	.	.
CCCC(=O)OCCn1c(Br)nc2c1c(=O)[nH]c(=O)n2C	-1.2	30.1*	-13.3	-4.9	5.3	3.0	24.6	0.3
CCN1C(=O)/C(=C\c2ccc(F)cc2)N=C1SCC(=O)NCc1ccco1	-2.0	3.5	.	.	.	.	.	.
COc1ccc(-c2cn3nc4c(nc3n2)CCCC4)cc1	0.1	31.2*	-5.7	4.5	-1.7	13.4	15.8	19.7
CCOC(=O)c1cc([N+](=O)[O-])c([N+](=O)[O-])cc1NC(C)=O	-0.7	41.2*	.	.	.	.	48.4*	7.4
Oc1cc(O)c2c(c1)O[C@@H](c1ccc(O)c(O)c1)[C@H](O[C@@]1(c3cc(O)c(O)c(O)c3)Oc3cc(O)cc(O)c3[C@H](O)[C@H]1O)C2	.	.	.	.	.	11.5	.	.
